# ASM inhibitor = Inhibitors of Secretory Acid Sphingomyelinase (S-ASM): qHTS. 0.006% of 340,000 active. placental ASM, HMU-PC fluorogenic substrate, 60 min. Sphingomyelin phosphodiesterase (Homo sapiens), P17405. Potency, µM (series often up to 57.5 µM), hits mostly inhibitors
#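 Steps: dispense placental human ASM, pin compound, wait 10 min at room temperature, add HMU-PC0 substrate at 9 uM final, incubate 60 min at 37 °C, add stop solution raising pH to 10, read fluorescence.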
# PLK1 PBD inh = qHTS for Inhibitors of PLK1-PDB (polo-like kinase 1 - polo-box domain): Primary Screen; Serine/threonine-protein kinase PLK1 (Homo sapiens), P53350; Plk1 PBD binding of FITC phosphopeptide, fluorescence polarization; Potency, µM, most hits filed as inhibitors; 2.8% of 360,000 active; AID 720504, 2013; further: series mostly up to about 57 µM; nearly all actives have a fitted effect of over 65% in size
# Tb PFK block = qHTS Assay to Find Inhibitors of T. brucei phosphofructokinase. 0.17% of 330,000 active. T. brucei PFK, ADP-Glo luminescence. ATP-dependent 6-phosphofructokinase (Trypanosoma brucei brucei), O15648. Potency, µM (top dose mostly 57.5 µM), hits mostly inhibitors; further: nearly all actives have a fitted effect of over 60% in size
# Target sequence (O15648 whole entry, looked up): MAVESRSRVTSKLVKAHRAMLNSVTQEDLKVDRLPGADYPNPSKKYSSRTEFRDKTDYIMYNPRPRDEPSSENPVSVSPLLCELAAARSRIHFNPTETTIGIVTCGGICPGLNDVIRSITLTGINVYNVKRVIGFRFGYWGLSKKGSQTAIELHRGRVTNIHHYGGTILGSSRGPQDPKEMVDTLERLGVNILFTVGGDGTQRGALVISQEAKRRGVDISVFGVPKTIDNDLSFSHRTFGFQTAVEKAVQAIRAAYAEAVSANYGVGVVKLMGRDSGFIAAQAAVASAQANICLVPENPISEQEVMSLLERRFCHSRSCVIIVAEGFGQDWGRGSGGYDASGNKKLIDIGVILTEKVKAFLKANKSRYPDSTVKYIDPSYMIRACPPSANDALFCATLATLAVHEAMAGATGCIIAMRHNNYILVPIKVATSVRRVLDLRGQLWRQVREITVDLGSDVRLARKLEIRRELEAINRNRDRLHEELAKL
#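 ADP-Glo luminescence quantified ADP after 45 min at room temperature, with 1.25 nM T. brucei PFK, 0.1 mM ATP and 0.5 mM fructose-6-phosphate in pH 8.0 TEA buffer. qHTS titrations up to 57 µM; curves classified by quality.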
# VDR inh = Inhibitors of the vitamin D receptor (VDR): qHTS; Vitamin D3 receptor (Homo sapiens), P11473; VDR-SRC2-3 peptide fluorescence polarization, 2 h; Potency, µM, actives largely listed as inhibitors; 0.93% of 400,000 active
#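 Two reagent solutions held at 4 deg C in the dark were dispensed, compounds pinned at 23 nl, and the mixture incubated 2 h at room temperature. Read-out: fluorescence polarization of VDR–SRC2-3 peptide binding.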
# TDP1 block = qHTS Assay for Inhibitors of Tyrosyl-DNA Phosphodiesterase (TDP1). Potency, µM (doses to about 130 µM), hits mostly inhibitors. recombinant TDP1, AlphaScreen DNA substrate cleavage. 0.28% of 350,000 active. Tyrosyl-DNA phosphodiesterase 1 (Homo sapiens), Q9NUW8; further: nearly all actives have a fitted effect of over 40% in size
#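 Recombinant E. coli-expressed Tdp1 (1 nM) preincubated with compound 15 min at RT, then 5'-biotin/3'-phosphotyrosine-FITC DNA substrate (15 nM) added for 5 min. AlphaScreen beads (10 ug/ml) added, 10 min RT; tyrosine-FITC cleavage read as signal loss.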
# Pin1 inh = qHTS Assay to Find Inhibitors of Pin1; 0.009% of 390,000 active; AID 504891, 2011; Pin1 FP peptide displacement, HiFluor488, 10 min; Peptidyl-prolyl cis-trans isomerase NIMA-interacting 1 (Homo sapiens), Q13526; Potency, µM (highest dose often 115 µM), actives largely listed as inhibitors; active means well fitted inhibition curve with a large enough effect in the polarisation, with a control signal flat, not every such curve was filed as active; inconclusive means small, poorly fitted or top-dose-only effect, or effect the other way, or a change in a side signal; inactive means no such curve, though single readings can be large or run the other way; the % refers to the polarisation
# Target sequence (Q13526 whole entry, looked up): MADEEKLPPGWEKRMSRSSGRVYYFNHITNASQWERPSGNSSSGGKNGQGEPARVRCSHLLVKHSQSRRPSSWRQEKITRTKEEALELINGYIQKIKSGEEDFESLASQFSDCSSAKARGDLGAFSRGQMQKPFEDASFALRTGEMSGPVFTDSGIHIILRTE
# A number is an active result; . = inactive; ? = inconclusive; / = not tested or not shown; [ ] = dose if it differs, or a comment. An excerpt weighted towards active compounds, which were near 3.1% of everything screened. Unless noted, the call rests on the fitted dose curve; in most records, active means well fitted curve in the direction sought with a large enough effect; inconclusive means small, poorly fitted or top-dose-only effect, or another doubt; inactive means no such curve, though single readings can be large; an effect the other way counts as inactive or inconclusive.
SMILES,ASM inhibitor,PLK1 PBD inh,Tb PFK block,VDR inh,TDP1 block,Pin1 inh
O=C(O)c1ccc(CSCc2ccccc2)o1,/,.,/,/,/,/
N#CC1=C(N)NC(=S)C(C(N)=O)C1c1ccccc1F (stereo unspecified),.,19µM,.,4.5µM,.,.
Cc1cc(/C=C2\C(=N)N3N=C(S(C)(=O)=O)SC3=NC2=O)c(C)n1Cc1ccccc1,.,27µM,.,.,.,.
O=C(O)c1ccc(Cl)c(S(=O)(=O)N(Cc2ccccc2)c2ccc(Cl)cc2)c1,.,30µM,.,.,/,?
O=C(NO)c1ccccc1,/,/,/,/,.,/
CSc1nnc(C(C)(C)C)c(=O)n1/N=C/c1ccccc1O,.,24µM,.,?,.,.
O=C1N=c2ccc(Br)cc2=C1c1sc(=S)n(NS(=O)(=O)c2ccccc2)c1O,.,24µM,.,?,.,.
Cc1cc(C)c2oc(-c3ccc(C)c(NC(=O)/C=C/c4ccco4)c3)nc2c1,/,/,/,?,.,.
CC(=O)c1cc(CN2CCN(CCC(C)C)C(CCO)C2)cs1 (stereo unspecified),.,21µM,.,?,.,.
Oc1ccc(NCc2ccccc2OCc2ccccc2F)cc1,.,.,.,40µM,.,.
CCCCCc1c(O)nc(SCC(=O)NCC2CCCO2)[nH]c1=O (stereo unspecified),.,27µM,.,.,.,.
CC(C)(C)OC(=O)NCC(=O)NNC(=O)c1cc2ccccc2[nH]1,/,/,/,/,.,.
Cc1nc2ccc(S(=O)(=O)N3CCN(S(=O)(=O)c4c(F)cccc4F)CC3)cc2s1,/,/,/,/,.,.
Cc1ccc(CCN2CC(C(=O)NCCCN3CCC(C)CC3)CC2=O)cc1 (stereo unspecified),.,26.7µM,.,?,.,.
COCc1cnc(C)nc1N,.,.,.,.,.,.
Cc1cc(/C=C(\C#N)C(=O)O)c(C)n1-c1ccc(Br)cc1,.,34µM,.,.,.,.
CCOc1c(Br)cc(/C=C2\N=C(C)OC2=O)cc1Br,.,.,.,.,/,.
CCOc1cc(CNc2ccc(O)cc2)ccc1OCc1ccc(Cl)cc1Cl,.,.,.,32µM,.,.
O=C(Oc1ccc(=O)n(-c2ccccc2)n1)c1cccc(Cl)c1,.,6.7µM,.,.,.,.
CCCCNC(=O)CSc1nc(-c2ccc(OC)cc2)cc(C(F)(F)F)n1,/,/,/,.,.,.
CCn1nnc2c(N3CCCC3)ncnc21,/,/,/,?,/,.
CCOC(=O)c1cc2c(=O)n3cccc(C)c3nc2n(CCCOC)c1=NC(=O)c1cccnc1,.,.,.,.,.,.
Cc1oc(-c2ccccc2)cc1C(=O)Nc1cccc(/C=C/C(=O)O)c1,.,21µM,.,.,.,.
COc1cccc(N2CCN(C(=O)c3cccn3-c3nnc(N4CCCC4)s3)CC2)c1,/,/,/,.,.,.
Oc1ccc(N=Nc2ccc3c(c2)OCCO3)c2cccnc12,.,27µM,.,.,.,.
SMILES,ASM inhibitor,PLK1 PBD inh,Tb PFK block,VDR inh,TDP1 block,Pin1 inh
O=C(O)CCC1CCCC1,/,/,/,.,.,/
Cc1ccc(Cn2c(-n3nc(C)cc3C)nc3c2c(=O)[nH]c(=O)n3C)cc1,.,.,.,.,.,.
CCOC(=O)c1c(C)[nH]c(C)c1S(=O)(=O)N1CCCC(C(=O)N2CCN(c3ccc(Cl)cc3)CC2)C1 (stereo unspecified),/,/,/,.,.,.
Cc1nn(-c2ccccc2)c(OC(=O)C(C)(C)C)c1Sc1ccccc1,/,/,/,79µM,.,.
CC(C)CCN1C(=O)c2cccc3c(N)ccc(c23)C1=O,.,5.32µM,/,.,/,?
CC(C)(C)c1ccc(NC(=O)Nc2ccc(F)cc2)cc1,.,27µM,.,.,.,.
O=C(CCC1N=C2c3ccccc3N=C(SCc3ccc(F)cc3)N2C1=O)NC1CCCCC1 (stereo unspecified),/,/,/,.,.,.
CCOC(=O)c1c(C)oc2nc(C)nc(NCc3cccc(OC)c3)c12,/,/,/,.,.,.
C#CCOc1c(Br)cc(/C=C2/C(=O)ON=C2C)cc1OCC,.,4.2µM,.,?,/,.
O=C(CCCc1ccccc1)NC1CC(=O)N(c2ccc(Cl)cc2)C1 (stereo unspecified),/,/,/,.,.,.
COc1cc(/C=C2\C(=O)N(c3ccccc3)N=C2C)ccc1Oc1ccc([N+](=O)[O-])cc1[N+](=O)[O-],.,3.8µM,.,?,.,.
O=C1CN(c2ccccc2)C(=S)N1C(=O)c1ccc(Br)cc1,.,23.8µM,.,?,/,?

# Source: PubChem
